Bioassay records (PubChem BioAssay)
HT1080 IDH1KD tx: HT-1080 IDH1 knockdown cell toxicity (counter line) | Potency, µM (top dose mostly 46.1 µM), without a hit: at the highest dose activity, negative = toxicity, actives largely listed as cytotoxic | 360,000 tested, 2% active | HT-1080 IDH1 knockdown viability, ATP luminescence, 48 h;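 further: potency means the concentration at half of the fitted maximal effect; 0% = DMSO wells and -100% = cell-free medium wells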
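HT-1080-IDH1KD cells (IDH1 knocked down), 750/well in RPMI with 5% FBS, treated with compound 48 h at 37 degrees C. Viability by CellTiter-Glo luminescence, normalised to DMSO and no-cell wells; concentration-response curves classed.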
TDP1 cell CPT: DT40-hTDP1 cell growth loss with CPT; chicken DT40 Tdp1-/-;hTDP1 cells + 20 nM CPT, ATP luminescence, 48 h; Potency, µM (highest dose often 46.2 µM), for the others: top-dose activity change, negative = growth inhibition, actives largely listed as inhibitors; 420,000 tested, 12% active; further: potency means the concentration at half of the fitted maximal effect; nearly all actives have a fitted effect of over 55% in size
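Cell growth measured by CellTiter-Glo luminescence after a minimum 48 h, 37 C compound exposure with 20 nM CPT in Tdp1-knockout DT40 cells stably expressing hTDP1, seeded 400/well; qHTS titration format.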
HT1080NT lethal: kills 2HG-producing HT-1080-NT fibrosarcoma cells; 360,000 tested, 1.6% active; HT-1080-NT fibrosarcoma viability, CellTiter-Glo ATP luminescence, 48 h; Potency, µM (top dose mostly 46.1 µM), without a hit: at the top dose activity, negative = less viability, usual class: cytotoxic; AID 686970;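 further: NT is the 2HG producing partner of a matched IDH1 knockdown line; potency means the concentration at half of the fitted maximal effect; 0% = DMSO-treated cells and -100% = media-only wells without cells; nearly all actives have a fitted effect of over 55% in size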
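Fibrosarcoma NT cells, 750 per well in 5% FBS RPMI, were exposed to compound for 48 hours. Viability: CellTiter-Glo luminescence.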
TDP1 cell noCPT: qHTS for Inhibitors of human tyrosyl-DNA phosphodiesterase 1 (TDP1): qHTS in cells in absence of CPT; DT40 Tdp1-/- hTDP1 cells, no CPT, ATP luminescence, 48 h; Potency, µM (titrated, usually from 46.2 µM), inactives show at the highest dose activity change, negative = growth inhibition, usual class: inhibitors; 420,000 tested, 15% active; further: potency means the concentration at half of the fitted maximal effect; nearly all actives have a fitted effect of over 55% in size
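Growth of hTDP1-complemented DT40 Tdp1-knockout cells is measured by ATP luminescence after at least 48 hr compound exposure at 37 °C, with DMSO substituting for the 20 nM CPT used in the parallel screen.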
IL-1B inflam inh: inflammasome signaling inhibition, IL-1 beta readout; THP-1 LPS/ATP IL-1B secretion, AlphaLISA, 16 h; active compounds read low; activity change, % at 57.5 µM; 360,000 tested, 4.7% active; AID 743279; in the data active means activity change below about -50%; inconclusive means mostly about -30% to -49%
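Secreted IL-1B measured by AlphaLISA bead assay after 16 h compound exposure of THP-1 cells; compounds (final up to 57.5 uM) added 1 h before LPS (250 ng/mL) and ATP (1.25 mM) stimulation; lower signal means less secretion.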
An asterisk follows results filed as active; u = inconclusive; x = no result given; [ ] = another dose, or the depositor's remark. Rows were chosen to be rich in hits. Some 19% of all compounds tested hit in one or more screens of this group. Unless noted, the call rests on the fitted dose curve; in most records, active means well fitted curve in the direction sought with a large enough effect; inconclusive means small, poorly fitted or top-dose-only effect, or another doubt; inactive means no such curve, though single readings can be large; an effect the other way counts as inactive or inconclusive. Unless noted, on the % scale 0 is the no-effect control and ±100 the full control effect.

SMILES	HT1080 IDH1KD tx	TDP1 cell CPT	HT1080NT lethal	TDP1 cell noCPT	IL-1B inflam inh
OCCC1CN(Cc2cccc3nonc23)CCN1Cc1ccsc1 (centres undefined)	1%	-10%	0%	-15%	11
CCOC(=O)N1CCN(C(=O)c2ccc(-c3ccccc3OC)nc2N2CCC(N3CCCC(CO)C3)CC2)CC1 (centres undefined)	x	18%[9.04 µM]	x	-18%	x
Cc1nc(NC(=O)/C=C/c2ccco2)sc1C	u	5.2µM*	-12%	5.8µM*	22
CCOC(=O)N1CCC(Nc2ncnc3c2cnn3-c2ccccc2)CC1	12%	u	2%	11µM*	-9
CCCOC(=O)Nc1sc2c(c1C(N)=O)CCCC2	u	3%	u	6%	-1
COc1cccc(C(C(=O)NC(C)(C)C)N(CC(C)C)C(=O)CCC(=O)Nc2cc(C)on2)c1OC (centres undefined)	-15%	-14%	-5%	u	9
COc1ccccc1N(CC(=O)NCCSCc1ccccc1)S(=O)(=O)c1ccc(C)cc1	u	9.2µM*	-16%	12µM*	-19
CC1(C)Cc2ccccc2C(NNC(=O)c2ccc(Br)o2)=N1	11%	-20%	-2%	-19%	0
Cc1ccc(NC(=O)c2ncn(CCCN3CCN(c4ccccn4)CC3)n2)cc1C	-6%	u	-1%	26µM*	-6
CCCc1nc2ccccc2c(C(=O)OCC(=O)NC2CC2)c1CC	-3%	u	-4%	u	3
O[C@@H]1C[C@H](c2ccc(Cl)cc2)N(Cc2cccs2)C[C@H]1n1cc(C2CC2)nn1	13%	-25%	9%	u	9
Cc1ccccc1Nc1nn2c(=O)c3ccc(C(=O)NCC(C)c4ccccc4)cc3nc2s1 (centres undefined)	x	15µM*	x	15µM*	x
COc1ccc(C(C)=O)cc1Cn1c(C)c(C(=O)NCc2cccc(C)c2)sc1=O	6%	u	5%	u	-79*
COc1ccc(-n2nc(C(=O)NCC(=O)NCCCN3CC(C)CC(C)C3)c3ccccc3c2=O)cc1Cl (centres undefined)	u	-12%	u	u	-71*
CCOc1ccccc1Nc1nnc(SC(C)C(=O)Nc2nc(-c3ccccc3)cs2)s1 (centres undefined)	-13%	-10%	-1%	-21%	5
COc1cc(OC)nc(C(NC(=O)C2CCN(Cc3c[nH]c4ccccc34)CC2)c2ccc(Cl)cc2)n1 (centres undefined)	-22%	u	5.8µM*	18µM*	-61*
CCOC(=O)c1cc(-c2ccccc2)n(CCC(=O)NCCc2ccc(OC)c(OC)c2)c1C	x	21µM*	x	23µM*	x
Cc1ccc(CNS(=O)(=O)c2ccc(Cl)s2)cc1	4%	u	-4%	u	-5
COc1cc(OC)c(N(C)S(=O)(=O)c2cccc(C(=O)Nc3nccs3)c2)cc1Cl	u	u	-27%	18µM*	-14
COc1ccc2cc(C(=O)NCCCN3CCCC3=O)[nH]c2c1	-1%	0%	-3%	1%	4
Cc1ccc(NC(=O)CN2CCCC2c2cccn2C)cc1C (centres undefined)	-6%	-15%	0%	u	-23
C=CCC[C@@H](Cc1ccc(F)cc1)C(=O)OC[C@@H](Cc1c[nH]c2ccccc12)NC(=O)[C@@H](CC=C)CC(=O)N(CCO)Cc1ccccc1	u	u	u	23µM*	-19
CCOc1ccc(CC(=N)C2=C(O)CC(C)(C)CC2=O)cc1OCC	10%	23%	11%	-19%	30
Cc1ccc(NC(=O)C(=O)NCCN2CCN(C(=O)C(c3ccccc3)c3ccccc3)CC2)cc1	14%	18µM*	2%	18µM*	u
O=C(C=P(c1ccccc1)(c1ccccc1)c1ccccc1)c1ccccc1-c1ccccc1C(=O)C=P(c1ccccc1)(c1ccccc1)c1ccccc1	7.3µM*	0.73µM*	13µM*	0.58µM*	u
CCc1ccc(N2C(=O)C(Cl)=C(Nc3ccc(C(=O)N4CCCC4)cc3)C2=O)cc1	-26%	-28%	-4%[9.24 µM]	-6%	-92*
COc1ccccc1-c1ccnc(-n2ncc(C(=O)NCC3(N4CCOCC4)CCCC3)c2C)n1	x	8%[9.04 µM]	x	-19%	x
